The structures appear in SMILES notation. Among all 76,000 compounds or so, about 1,200 (1.6%) were called active. Where a call stands in place of a potency, no number is given. Not shown: some 4% with an inconclusive outcome. The sample holds actives, similar compounds and a random draw of the others, so the mix is not that of the screen. Calls come from the whole dose curve.
Potency is the fitted concentration of half-maximal effect.

Sequence of Atrial natriuretic peptide receptor 1 (Homo sapiens) (P16066 whole entry, looked up): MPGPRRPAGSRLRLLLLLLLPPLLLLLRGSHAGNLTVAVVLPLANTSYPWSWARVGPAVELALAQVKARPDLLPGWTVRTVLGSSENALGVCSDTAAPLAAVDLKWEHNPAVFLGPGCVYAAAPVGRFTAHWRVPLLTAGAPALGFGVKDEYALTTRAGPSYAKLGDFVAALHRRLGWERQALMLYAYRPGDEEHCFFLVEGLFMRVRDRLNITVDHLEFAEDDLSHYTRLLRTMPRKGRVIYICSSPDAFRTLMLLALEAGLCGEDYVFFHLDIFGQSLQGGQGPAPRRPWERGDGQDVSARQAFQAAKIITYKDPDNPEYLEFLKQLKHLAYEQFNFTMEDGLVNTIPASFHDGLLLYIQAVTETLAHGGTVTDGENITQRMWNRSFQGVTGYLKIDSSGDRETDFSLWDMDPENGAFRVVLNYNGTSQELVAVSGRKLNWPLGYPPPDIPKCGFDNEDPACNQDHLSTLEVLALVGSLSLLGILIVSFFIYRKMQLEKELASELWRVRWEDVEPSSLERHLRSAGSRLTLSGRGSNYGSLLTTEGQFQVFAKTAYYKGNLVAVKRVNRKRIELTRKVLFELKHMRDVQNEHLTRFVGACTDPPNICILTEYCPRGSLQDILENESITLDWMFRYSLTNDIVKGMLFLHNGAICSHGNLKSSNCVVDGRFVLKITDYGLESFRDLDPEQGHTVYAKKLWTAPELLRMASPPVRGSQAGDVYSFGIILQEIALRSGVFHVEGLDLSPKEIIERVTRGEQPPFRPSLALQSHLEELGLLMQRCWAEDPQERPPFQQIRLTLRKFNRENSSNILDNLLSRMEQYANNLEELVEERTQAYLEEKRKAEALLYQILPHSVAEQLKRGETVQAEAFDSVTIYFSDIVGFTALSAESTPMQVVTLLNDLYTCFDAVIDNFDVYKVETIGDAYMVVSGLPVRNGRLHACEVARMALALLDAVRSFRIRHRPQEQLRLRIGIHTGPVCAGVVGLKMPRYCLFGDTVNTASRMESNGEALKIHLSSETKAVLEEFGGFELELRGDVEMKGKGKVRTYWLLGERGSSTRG

This experiment addresses Atrial natriuretic peptide receptor 1 (Homo sapiens) (UniProt P16066). Put plainly: Natriuretic polypeptide receptor (hNpr1) antagonism - Primary qHTS. Note: nearly all actives have a fitted effect of over 60% in size. Conditions: HEK293 hNpr1 GloSensor cGMP, ANP-stimulated luminescence; series mostly up to 46.3 µM. The procedure, abridged: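 HEK293 cells stably expressing human Npr1 and cGMP GloSensor pGS-40F, loaded 2 h with 2% GloSensor reagent, given compound 30 min at room temperature. Luminescence read before and 20 min after 0.1 nM hNppA.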
A general note: In qHTS, concentration-response curves come from the screen itself.
Take `O=C(NCC1CC1)C1Cn2cccc2C(=O)N1Cc1cccnc1` (stereo not given): the Potency entry is “inactive”.

On to `Fc1ccc(-c2cnc3n[nH]c(-c4ccc5c(c4)OCO5)c3n2)cc1`, for which the Potency result is “inactive”.

For the molecule `CN(C)C(=O)c1n[nH]c2c1CN(C(=O)c1cccc(C(F)(F)F)c1)CC2`, the Potency result is “inactive”.

`CCOc1ccc(CC(=O)N2CCC(Cc3nc(-c4cnccn4)no3)CC2)cc1`: the Potency result is “inactive”.

For `Cc1nn(-c2cccc(Br)c2)c(C)c1[C@@H]1C=C[C@@H](NS(=O)(=O)c2ccccc2)C1`, the Potency entry is “inactive”.

As to `COc1ccc(CN2C(=O)CO[C@H]3CN(Cc4ccc5c(c4)OCO5)C[C@H]32)cc1`, the Potency is 31.6 µM (active).

For the molecule `O=C(c1cccc(F)c1)N1CCCC(c2nccn2Cc2cscn2)C1` (stereo not given), the Potency result was “inactive”.

Consider `CCN(Cc1ccncc1)C(=O)c1ccc2c(c1)C(O)CCCCCN2C` (stereo not given), for which the Potency entry was “inactive”.

Consider `Cc1ccc(C(=O)N2CCN(c3cc(-c4ccc(Cl)cc4)[nH]n3)CC2)c(C)c1`, for which the Potency is 6.31 µM (active).

For the molecule `COc1ccc(C(=O)N2CCC(Cc3nc(-c4cnccn4)no3)CC2)cc1`, the Potency entry was “inactive”.

In the case of `O=C(Cc1cccnc1)N1CCCC(c2nc(CCOCC3CCCC3)no2)C1` (stereo not given), the Potency result was “inactive”.

For the molecule `C1CCC(COCCc2noc(C3CNC3)n2)C1`, the Potency is 12.6 µM (active).

As for `COc1ccc(CN2C(=O)CO[C@H]3CN(Cc4cccnc4)C[C@H]32)cc1`, the Potency result is “inactive”.

In the case of `COc1ccc(-c2nc3c(c(=O)[nH]2)CCN(C(=O)Cc2ccc(OC)c(Cl)c2)C3)cc1`, the Potency result was “inactive”.

In the case of `Cc1ccccc1-n1nc(C)c(CCC(=O)NC(C)C)c1Oc1cccc(F)c1`, the Potency result is “inactive”.

`COc1ccc(-c2noc(CC3CCN(C(=O)CC4CCCCC4)CC3)n2)cc1`: the Potency is 6.31 µM (active).

For the molecule `COCCCNC(=O)c1ccc2c(c1)n(Cc1cccc(OC)c1)c(=O)c1ccnn12`, the Potency entry is “inactive”.

Consider `Cc1nn(Cc2ccccc2)c(C)c1[C@@H]1C=C[C@@H](NC(=O)NC(C)C)C1`, for which the Potency entry was “inactive”.

Turning to `Cc1noc(C)c1-c1cc(-c2ccccc2Oc2ccccc2)cn2cncc12`, the Potency was 28.2 µM (active).

Take `O=c1[nH]c(C2CCN(Cc3ccccc3)CC2)nc2ccc(F)cc12`: the Potency entry was “inactive”.

With `CCOCCOc1cccc(C(=O)N2CCC3(CCOCC3)CC2)c1`, the Potency result was “inactive”.

Turning to `O=C(c1cccc2[nH]ccc12)N1CCC2(CC1)N=C(c1cccc(Br)c1)NO2`, the Potency result was “inactive”.

Regarding `CCCNc1cc(N2CCC(CCC(=O)Nc3ccc(C)cc3)CC2)ncn1`, the Potency entry was “inactive”.

On to `COC(=O)c1c(NC(C)=O)c2cc(NC3CCCCCC3)cnc2n1CC1CCCO1` (stereo not given), for which the Potency result was “inactive”.

As for `COc1cccc(NC(=O)Cn2c(N(C)Cc3ccccc3)nc(C)cc2=O)c1`, the Potency is 10 µM (active).

For `COCCN1CCCCCC(O)c2cc(C(=O)Nc3cccc(OC)c3)ccc21` (stereo not given), the Potency result was “inactive”.

Consider `COc1cccc(CNC(=O)Cn2c(N(C)Cc3ccccc3)nc(C)cc2=O)c1OC`, for which the Potency is 15.8 µM (active).

As for `COc1ccccc1CNC(=O)CCC[C@@H]1[C@H]2CCCN3CCC[C@@H](CN1C(=O)c1ccccc1)[C@@H]23`, the Potency result was “inactive”.

In the case of `Cc1ccc2nc3n(c2c1)[C@@H](CNC(=O)COc1ccccc1)COC3`, the Potency result is “inactive”.

On to `COc1ccc(NC(=O)N[C@@H]2C=C[C@@H](c3c(C)nn(-c4ccc(C(C)(C)C)cc4)c3C)C2)cc1`, for which the Potency result is “inactive”.

`Cc1cn2nc(C(=O)NCC(C)c3ccccc3)cc2c(N2CCCC2)n1` (stereo not given): the Potency result is “inactive”.

Take `Cc1cc(CNC(=O)c2ccc(-c3ccccc3Cl)o2)n(C)n1`: the Potency is 11.2 µM (active).

With `COc1ccc(NC(=O)c2ccc3c(c2)N(C(=O)c2ccc(F)cc2)CC3)c(C)c1`, the Potency entry was “inactive”.

As to `Cc1ccnc(N2CCC(c3nnc(-c4ccc(F)cc4)o3)CC2)n1`, the Potency entry is “inactive”.

As to `C(=C\c1ccccc1)/CN1CCN(c2ncncn2)CC1`, the Potency result is “inactive”.

In the case of `COc1ccc(CC(=O)N2CCC(Cc3nc(-c4cnccn4)no3)CC2)cc1Cl`, the Potency entry is “inactive”.

`C=C(C)CN(CC)C(=O)c1c(C)oc2c1CN(Cc1cccc(F)c1)CC2`: the Potency result is “inactive”.

`CN(C)CCN(C)c1ccc(-c2nc(-c3ccccc3F)no2)cn1`: the Potency entry is “inactive”.

Regarding `COc1ccc(-c2onc(C)c2C(=O)NCCC(c2ccccc2)c2ccccc2)cc1`, the Potency result was “inactive”.

On to `Cn1cnc(S(=O)(=O)N2CCCC(Cc3noc(-c4cnccn4)n3)C2)c1` (stereo not given), for which the Potency result is “inactive”.

Turning to `Cc1ccc(C2Cn3nnc(C(=O)N4CCC(C(=O)Nc5ccc(Cl)cc5)CC4)c3CO2)cc1` (stereo not given), the Potency entry is “inactive”.

For the molecule `COc1ccc(C(=O)N[C@H]2C[C@@H](c3nc(-c4ccc(OC)cc4)no3)N(C)C2)cc1`, the Potency entry is “inactive”.

On to `Cc1cccc(-c2cc(C3CCN(S(=O)(=O)c4ccc(C#N)cc4)CC3)[nH]n2)c1`, for which the Potency entry was “inactive”.

Regarding `O=C(c1cccnc1)N1CCC(Cc2nc(C3CCOCC3)no2)CC1`, the Potency entry was “inactive”.

Regarding `CCC(=O)N1CCc2oc(C)c(C(=O)NCCN(C)C)c2C1`, the Potency result is “inactive”.

(Values after PubChem BioAssay AID1347048 (National Center for Advancing Translational Sciences (NCATS), 2019).)
